Experimental findings from the supplement of paper PMC5940239 are described below.

The first test deals with Madurella mycetomatis MM55.
Experiment: not given
The following applies: 7 days.
What is called IC50 is the concentration needed to halve the response being measured. For the compound `COc1ccc(-c2nnc3ccc(-c4cccc(C(C)C)c4)cn23)cc1OC`, the IC50 was 40.6 µM.
Turning to `CN1CCN(CCCOc2ncc(Nc3ncc(-c4ccc(C(F)(F)F)c(F)c4)nc3C(N)=O)cn2)CC1`, the IC50 amounted to 25.7 µM.
`c1ccc(-c2nc(NC3CCCCC3)cc(C3CC3)n2)nc1` registered an IC50 of 10.3 µM.
Still for that read-out and setting: for `CC(Oc1ccccc1)C(=O)Nc1nc(-c2ccccn2)cs1` (stereo unspecified) the value was 10.1 µM; for `O=C(Nc1ccc(C(F)(F)F)c(C(F)(F)F)c1)c1cc(Cl)ccc1O`, 1.45 µM.
Same read-out and setting: for `c1ccc(Oc2ccc(-c3cc(CN4CCOCC4)[nH]n3)cc2)cc1` the value was 65.4 µM; for `O=C(Nc1cccc(Cl)c1)c1cnc(N2CCN(c3ccncc3)CC2)c(Cl)c1`, 9.3 µM.
Same read-out and setting: for `Cc1cc(NCC(C)C)c2n[nH]c(-c3ccccc3)c2n1` the value was 52.5 µM; for `O=C(Nc1cccc(-c2ccc(NCCCN3CCCC3)nc2)c1)c1ccccc1`, 53.1 µM.
`CCc1c(C)nc(-n2nc(C)cc2NC(=O)c2ccccc2SC)[nH]c1=O`: the IC50 was determined as 6.75 µM.
In turn, `NCCN(C(=O)c1ccc(Cl)cc1Cl)c1ccc(OCc2ccc(Cl)cc2)cc1` displayed an IC50 of 10.5 µM.
Regarding `Oc1c(I)cc(I)c2cccnc12`, the IC50 came to 2.55 µM.
With `CC(C)(C)C1CCC(CC2=C(O)C(=O)c3ccccc3C2=O)CC1` (stereo unspecified), the IC50 was determined as 66.8 µM.
As to `COc1ccc(C2=NN(C3CCCCCC3)C(=O)[C@@H]3CC=CC[C@H]23)cc1OCCCCOc1ccc(-c2nn[nH]n2)cc1`, the IC50 was 18.6 µM.
`O=C(Nc1nc(-c2ccccn2)cs1)c1cncn1-c1ccccc1` showed an IC50 of 10.8 µM.
As to `FC(F)(F)c1cc(NCCc2ccccc2)nc(-c2ccccn2)n1`, the IC50 worked out at 55.5 µM.
Turning to `N#CCN(CCCCN1CCN(c2ccc(F)cc2)CC1)C(=O)OCc1ccccc1`, the IC50 is 64.3 µM.
Compound `CC(C)(C)n1nc(Cc2ccc(F)c(Cl)c2)c2c(N)ncnc21` had an IC50 of 62 µM.
With `Cc1cc(C)nc(-n2nc(C)cc2Nc2ccccc2)n1`, the concentration for half-maximal inhibition (IC50) amounted to 58.1 µM.
The same measure, in the same setting: for `COc1ccc(C2=NN(C3CCCCCC3)C(=O)C2(C)C)cc1OCCCCOc1ccc(-c2nn[nH]n2)cc1` the value was 50.9 µM.
`CCCCc1ccc(C(=O)Nc2nccc3ccccc23)nc1`: the IC50 amounted to 54.6 µM.
Still for that read-out and setting: for `CC(C)(C)c1ccc(N[C@@H]2CCCC[C@H]2NC(=O)c2ccco2)cc1` the value was 53 µM; for `COc1ccc(CN2CCOc3ccc(C(C)(O)CN(C)C)cc3C2)cc1C` (stereo unspecified), 60.6 µM.
As for `CC(C)(C)n1nc(-c2ccccc2)c2c(N)ncnc21`, the concentration for half-maximal inhibition (IC50) was determined as 49.4 µM.
For the compound `CCOc1ccc2cc(-c3nn(CC4CCN(C)CC4)c4ncnc(N)c34)ccc2c1`, the IC50 turned out to be 51.8 µM.
Still for that read-out and setting: to `COc1ccc(C(=N)N)cc1-c1cn(-c2ccc(C(=N)N)cc2)nn1` belongs 56.6 µM.
`Cn1c(=O)c2c(S(C)(=O)=O)snc2n(C)c1=O` came in with an IC50 of 60 µM.
The same measure, in the same setting: to `Cc1cccc(-c2nc(Nc3ccncn3)c3sccc3n2)n1` belongs 35.2 µM; to `COc1cccc(-c2nc3c(N4CCCC4)cccc3n2CC2CCCN2)n1` (stereo unspecified), 37.4 µM; to `Cc1nc(-c2ccccn2)nc(N2CCC(Cc3ccccc3)C2)c1Cl` (stereo unspecified), 5.1 µM.
As for `Brc1cncc(-c2cc(NCCCn3ccnc3)nc(-c3ccccc3)n2)c1`, the IC50 turned out to be 55 µM.
In turn, `c1ccc2c(c1)CN(CC1CC1)CC1(CCN(Cc3c[nH]c4cnccc34)CC1)O2` had an IC50 of 62.9 µM.
Same read-out and setting: for `c1ccc(Oc2ccc(-c3cc(C4CCOCC4)[nH]n3)cc2)cc1` the value was 35.6 µM.
In turn, `CCCCOC(=O)Nc1cc2nc(C3CCCCC3)[nH]c2cc1N1CCCC1` registered an IC50 of 11.6 µM.
`COc1ccc(-c2onc(C(F)(F)F)c2-c2ccc(Cl)cc2)c(O)c1` had an IC50 of 8.8 µM.
For the compound `CCc1ccc(S(=O)(=O)Nc2cc(CN3CCN(CCC(C)C)CC3)ccc2C)cc1`, the IC50 came to 59.9 µM.
Consider `CCCn1c(NC(=O)c2ccc3ccccc3n2)nc2ccccc21`, for which the IC50 worked out at 3.7 µM.
In the case of `Cc1cc(NCCc2ccccc2)nc(NC(=N)Nc2ccc(Cl)cc2)n1`, the IC50 was 10.4 µM.

The test system of another test is Madurella mycetomatis MM55. Put plainly: IC90; higher = less potent. The following applies: 7 days.
As usually defined, the IC90 is the concentration at which the effect reaches the 90% level. In turn, `COc1ccc(-c2nnc3ccc(-c4cccc(C(C)C)c4)cn23)cc1OC` had an IC90 of 86.2 µM.
The compound `CN1CCN(CCCOc2ncc(Nc3ncc(-c4ccc(C(F)(F)F)c(F)c4)nc3C(N)=O)cn2)CC1` gave an IC90 of 85.2 µM.
Turning to `c1ccc(-c2nc(NC3CCCCC3)cc(C3CC3)n2)nc1`, the IC90 stood at 18.8 µM.
Still for that read-out and setting: to `CC(Oc1ccccc1)C(=O)Nc1nc(-c2ccccn2)cs1` (stereo unspecified) belongs 18.5 µM.
Compound `O=C(Nc1ccc(C(F)(F)F)c(C(F)(F)F)c1)c1cc(Cl)ccc1O` came in with an IC90 of 3.8 µM.
Turning to `c1ccc(Oc2ccc(-c3cc(CN4CCOCC4)[nH]n3)cc2)cc1`, the IC90 is 95.6 µM.
On to `O=C(Nc1cccc(Cl)c1)c1cnc(N2CCN(c3ccncc3)CC2)c(Cl)c1`, for which the IC90 worked out at 19.6 µM.
Turning to `Cc1cc(NCC(C)C)c2n[nH]c(-c3ccccc3)c2n1`, the IC90 amounted to 89.3 µM.
Turning to `O=C(Nc1cccc(-c2ccc(NCCCN3CCCC3)nc2)c1)c1ccccc1`, the IC90 worked out at 90.9 µM.
`CCc1c(C)nc(-n2nc(C)cc2NC(=O)c2ccccc2SC)[nH]c1=O` returned an IC90 of 15.1 µM.
Still for that read-out and setting: for `NCCN(C(=O)c1ccc(Cl)cc1Cl)c1ccc(OCc2ccc(Cl)cc2)cc1` the value was 17.9 µM; for `Oc1c(I)cc(I)c2cccnc12`, 4.65 µM.
Take `CC(C)(C)C1CCC(CC2=C(O)C(=O)c3ccccc3C2=O)CC1` (stereo unspecified): the 90% effect concentration (IC90) was 92.7 µM.
As for `COc1ccc(C2=NN(C3CCCCCC3)C(=O)[C@@H]3CC=CC[C@H]23)cc1OCCCCOc1ccc(-c2nn[nH]n2)cc1`, the IC90 worked out at 53.5 µM.
For the compound `O=C(Nc1nc(-c2ccccn2)cs1)c1cncn1-c1ccccc1`, the IC90 was found to be 40.8 µM.
Same read-out and setting: for `FC(F)(F)c1cc(NCCc2ccccc2)nc(-c2ccccn2)n1` the value was 91.1 µM; for `N#CCN(CCCCN1CCN(c2ccc(F)cc2)CC1)C(=O)OCc1ccccc1`, 93.7 µM.
Still for that read-out and setting: for `CC(C)(C)n1nc(Cc2ccc(F)c(Cl)c2)c2c(N)ncnc21` the value was 93 µM; for `Cc1cc(C)nc(-n2nc(C)cc2Nc2ccccc2)n1`, 91.3 µM; for `COc1ccc(C2=NN(C3CCCCCC3)C(=O)C2(C)C)cc1OCCCCOc1ccc(-c2nn[nH]n2)cc1`, 90.9 µM.
In turn, `CCCCc1ccc(C(=O)Nc2nccc3ccccc23)nc1` gave an IC90 of 86 µM.
`CC(C)(C)c1ccc(N[C@@H]2CCCC[C@H]2NC(=O)c2ccco2)cc1`: the IC90 was determined as 89.7 µM.
As to `COc1ccc(CN2CCOc3ccc(C(C)(O)CN(C)C)cc3C2)cc1C` (stereo unspecified), the IC90 is 93.5 µM.
As to `CC(C)(C)n1nc(-c2ccccc2)c2c(N)ncnc21`, the IC90 was 96.4 µM.
`CCOc1ccc2cc(-c3nn(CC4CCN(C)CC4)c4ncnc(N)c34)ccc2c1` registered an IC90 of 87.8 µM.
On to `COc1ccc(C(=N)N)cc1-c1cn(-c2ccc(C(=N)N)cc2)nn1`, for which the concentration for an effect of 90% (IC90) is 89.2 µM.
As to `Cn1c(=O)c2c(S(C)(=O)=O)snc2n(C)c1=O`, the IC90 is 91.5 µM.
With `Cc1cccc(-c2nc(Nc3ccncn3)c3sccc3n2)n1`, the IC90 stood at 88.1 µM.
Regarding `COc1cccc(-c2nc3c(N4CCCC4)cccc3n2CC2CCCN2)n1` (stereo unspecified), the IC90 was found to be 84 µM.
Take `Cc1nc(-c2ccccn2)nc(N2CCC(Cc3ccccc3)C2)c1Cl` (stereo unspecified): the IC90 was 13.7 µM.
Turning to `Brc1cncc(-c2cc(NCCCn3ccnc3)nc(-c3ccccc3)n2)c1`, the IC90 is 90.8 µM.
In turn, `c1ccc2c(c1)CN(CC1CC1)CC1(CCN(Cc3c[nH]c4cnccc34)CC1)O2` displayed an IC90 of 96 µM.
In turn, `c1ccc(Oc2ccc(-c3cc(C4CCOCC4)[nH]n3)cc2)cc1` displayed a concentration for an effect of 90% (IC90) of 57 µM.
The same measure, in the same setting: for `CCCCOC(=O)Nc1cc2nc(C3CCCCC3)[nH]c2cc1N1CCCC1` the value was 18.4 µM; for `COc1ccc(-c2onc(C(F)(F)F)c2-c2ccc(Cl)cc2)c(O)c1`, 16.8 µM; for `CCc1ccc(S(=O)(=O)Nc2cc(CN3CCN(CCC(C)C)CC3)ccc2C)cc1`, 91.5 µM.
The same measure, in the same setting: to `CCCn1c(NC(=O)c2ccc3ccccc3n2)nc2ccccc21` belongs 9.85 µM.
`Cc1cc(NCCc2ccccc2)nc(NC(=N)Nc2ccc(Cl)cc2)n1`: the IC90 was found to be 18.8 µM.
